Laboratory results published in PubChem BioAssay AID1159580 (chemical genetic matrix, 2015).
Out of some 5,500 compounds screened, about 2,000 (36%) were called active. About 18% were inconclusive and are not listed. Cut-off read from the data, not from the text of the source: active = normalized growth mostly below about 0.91 (no sharp cut-off); inconclusive = no clear call, values can overlap the other calls; inactive = mostly above about 0.92. The list shows a part of the results.

Experiment: chemical genetic growth profiling, strain panel (AID 1159580);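 note: tested at 20 µM; growth read once vehicle control cultures reached saturation at 30 °C; 1 = growth at the plate median or of vehicle wells; lower values mean less growth of the strain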
Settings: S. cerevisiae deletion strains, growth OD

Measured: normalized growth

Cc1ccc(C(O)(c2ccccc2)c2ccccc2)c2ccccc12
inactive: locus YAR019C, strain CDC15, hits give low values 0.992 | locus YBL105C, strain PKC1, hits give low values 0.985 | locus YBR135W, strain CKS1, hits give low values 0.98 | locus YBR136W, strain MEC1, hits give low values 0.983 | locus YBR160W, strain CDC28, hits give low values 0.985 | locus YDL017W, strain CDC7, hits give low values 0.992 | locus YDL028C, strain MPS1, hits give low values 0.985 | locus YDL101C, strain DUN1, hits give low values 0.97 | locus YDL108W, strain KIN28, hits give low values 0.981 | locus YDL132W, strain cdc53, hits give low values 0.976 | locus YDL214C, strain PRR2, hits give low values 0.963 | locus YDR052C, strain DBF4, hits give low values 0.992 | locus YDR054C, strain cdc34, hits give low values 0.988 | locus YDR226W, strain ADK1, hits give low values 0.983 | locus YDR477W, strain SNF1, hits give low values 0.975 | locus YER123W, strain YCK3, hits give low values 1 | locus YER133W, strain GLC7, hits give low values 0.998 | locus YFL009W, strain cdc4, hits give low values 0.982 | locus YFL029C, strain CAK1, hits give low values 0.993 | locus YFR003C, strain YPI1, hits give low values 0.988 | locus YFR019W, strain FAB1, hits give low values 0.952 | locus YFR028C, strain CDC14, hits give low values 0.979 | locus YGR040W, strain KSS1, hits give low values 0.947 | locus YGR052W, strain FMP48, hits give low values 0.982 | locus YGR092W, strain DBF2, hits give low values 0.907 | locus YHR030C, strain SLT2, hits give low values 1.02 | locus YHR079C, strain IRE1, hits give low values 0.996 | locus YHR082C, strain KSP1, hits give low values 1 | locus YHR205W, strain SCH9, hits give low values 0.858 | locus YIL147C, strain SLN1, hits give low values 0.993 | locus YJL095W, strain BCK1, hits give low values 0.904 | locus YJL128C, strain PBS2, hits give low values 0.926 | locus YJL157C, strain FAR1, hits give low values 0.997 | locus YJR016C, strain ILV3, hits give low values 0.995 | locus YJR066W, strain TOR1 (second series), hits give low values 0.963 | locus YJR066W, strain TOR1, hits give low values 1.01 | locus YKL048C, strain ELM1, hits give low values 0.965 | locus YKL067W, strain YNK1, hits give low values 0.975 | locus YKL101W, strain HSL1, hits give low values 0.953 | locus YKL193C, strain SDS22, hits give low values 0.989 | locus YKL203C, strain TOR2, hits give low values 1.01 | locus YLR113W, strain HOG1, hits give low values 0.936 | locus YLR133W, strain CKI1, hits give low values 0.949 | locus YLR403W, strain SFP1, hits give low values 0.916 | locus YML070W, strain DAK1, hits give low values 0.959 | locus YMR001C, strain CDC5, hits give low values 0.988 | locus YMR205C, strain PFK2 (second series), hits give low values 0.976 | locus YMR277W, strain FCP1, hits give low values 0.991 | locus YNL006W, strain LST8, hits give low values 0.984 | locus YNL020C, strain ARK1, hits give low values 0.955 | locus YNL161W, strain CBK1, hits give low values 0.98 | locus YNL183C, strain NPR1, hits give low values 0.987 | locus YNL207W, strain RIO2, hits give low values 0.991 | locus YNL222W, strain SSU72, hits give low values 0.983 | locus YNL307C, strain MCK1 (second series), hits give low values 0.904 | locus YOL078W, strain AVO1, hits give low values 0.979 | locus YOL136C, strain PFK27, hits give low values 0.929 | locus YOR061W, strain CKA2, hits give low values 0.979 | locus YOR119C, strain RIO1, hits give low values 1.05 | locus YOR231W, strain MKK1, hits give low values 0.966 | locus YOR329C, strain SCD5, hits give low values 0.992 | locus YPL031C, strain PHO85, hits give low values 0.983 | locus YPL153C, strain RAD53, hits give low values 1 | locus YPL204W, strain HRR25, hits give low values 0.956 | locus YPL209C, strain IPL1, hits give low values 0.983 | locus YPL256C, strain CLN2, hits give low values 1.04 | locus YPR025C, strain CCL1, hits give low values 0.99 | locus YPR106W, strain ISR1, hits give low values 0.97 | locus YPR111W, strain DBF20, hits give low values 0.953 | strain NNK1, hits give low values 0.976 | strain TSCII, hits give low values 0.982
